In PubChem BioAssay AID1159580 (chemical genetic matrix, 2015):
Hit rate of the full screen: of about 5,500 compounds, about 2,000 (36%) were called active. Another 18% or so got no clear call; they are omitted. No stated cut-off is given here; in the data, active means normalized growth mostly below about 0.91 (no sharp cut-off); inconclusive means no clear call, values can overlap the other calls; inactive means mostly above about 0.92. Some of the results follow.

Test: chemical genetic growth profiling, strain panel (AID 1159580);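 further: tested at 20 µM; growth read once vehicle control cultures reached saturation at 30 °C; 1 = growth at the plate median or of vehicle wells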
Conditions: growth OD

Measured: normalized growth

CCS(=O)(=O)CCn1c([N+](=O)[O-])cnc1C
inactive: S. cerevisiae deletion strains, locus YJR075W, strain HOC1, stronger effect = lower value 0.981 | S. cerevisiae deletion strains, locus YKL009W, strain mrt4, stronger effect = lower value 1.04 | S. cerevisiae deletion strains, locus YKL068W, stronger effect = lower value 1.02 | S. cerevisiae deletion strains, locus YKL085W, strain MDH1 (second series), stronger effect = lower value 1.04 | S. cerevisiae deletion strains, locus YKL085W, strain MDH1, stronger effect = lower value 1.04 | S. cerevisiae deletion strains, locus YKL160W, strain elf1, stronger effect = lower value 1.03 | S. cerevisiae deletion strains, locus YKL190W, strain CNB1, stronger effect = lower value 1.01 | S. cerevisiae deletion strains, locus YKR001C, strain vps1, stronger effect = lower value 1.03 | S. cerevisiae deletion strains, locus YKR026C, strain gcn3, stronger effect = lower value 0.984 | S. cerevisiae deletion strains, locus YKR091W, strain srl3, stronger effect = lower value 0.999 | S. cerevisiae deletion strains, locus YLL001W, strain dnm1, stronger effect = lower value 0.993 | S. cerevisiae deletion strains, locus YLL026W, stronger effect = lower value 1.01 | S. cerevisiae deletion strains, locus YLL041C, strain sdh2, stronger effect = lower value 0.993 | S. cerevisiae deletion strains, locus YLR027C, strain aat2, stronger effect = lower value 0.997 | S. cerevisiae deletion strains, locus YLR039C, strain RIC1, stronger effect = lower value 1.07 | S. cerevisiae deletion strains, locus YLR058C, strain SHM2, stronger effect = lower value 1.01 | S. cerevisiae deletion strains, locus YLR102C, strain apc9, stronger effect = lower value 1.01 | S. cerevisiae deletion strains, locus YLR113W, strain HOG1, stronger effect = lower value 0.938 | S. cerevisiae deletion strains, locus YLR221C, strain rsa3, stronger effect = lower value 0.989 | S. cerevisiae deletion strains, locus YLR258W, strain gsy2, stronger effect = lower value 1.01 | S. cerevisiae deletion strains, locus YLR262C, strain YPT6 (second series), stronger effect = lower value 0.967 | S. cerevisiae deletion strains, locus YLR262C, strain YPT6, stronger effect = lower value 1.1 | S. cerevisiae deletion strains, locus YLR268W, strain sec22, stronger effect = lower value 1.01 | S. cerevisiae deletion strains, locus YLR320W, strain mms22, stronger effect = lower value 0.972 | S. cerevisiae deletion strains, locus YLR330W, strain CHS5, stronger effect = lower value 1.01 | S. cerevisiae deletion strains, locus YLR342W, strain FKS1 (second series), stronger effect = lower value 1.06 | S. cerevisiae deletion strains, locus YLR342W, strain FKS1, stronger effect = lower value 1.02 | S. cerevisiae deletion strains, locus YLR357W, strain rsc2, stronger effect = lower value 0.999 | S. cerevisiae deletion strains, locus YLR370C, strain arc18, stronger effect = lower value 1 | S. cerevisiae deletion strains, locus YLR371W, strain rom2, stronger effect = lower value 1.01 | S. cerevisiae deletion strains, locus YLR384C, strain iki3, stronger effect = lower value 1.01 | S. cerevisiae deletion strains, locus YLR418C, strain cdc73, stronger effect = lower value 1.03 | S. cerevisiae deletion strains, locus YML016C, strain PPZ1, stronger effect = lower value 1.01 | S. cerevisiae deletion strains, locus YML032C, strain rad52, stronger effect = lower value 1.03 | S. cerevisiae deletion strains, locus YML120C, strain ndi1, stronger effect = lower value 1 | S. cerevisiae deletion strains, locus YML124C, strain tub3, stronger effect = lower value 1 | S. cerevisiae deletion strains, locus YMR058W, strain fet3, stronger effect = lower value 1 | S. cerevisiae deletion strains, locus YMR078C, strain ctf18, stronger effect = lower value 1.01 | S. cerevisiae deletion strains, locus YMR125W, strain sto1, stronger effect = lower value 0.976 | S. cerevisiae deletion strains, locus YMR129W, stronger effect = lower value 0.98 | S. cerevisiae deletion strains, locus YMR205C, strain PFK2, stronger effect = lower value 0.988 | S. cerevisiae deletion strains, locus YMR223W, strain ubp8, stronger effect = lower value 1.04 | S. cerevisiae deletion strains, locus YMR231W, strain pep5, stronger effect = lower value 0.991 | S. cerevisiae deletion strains, locus YMR263W, strain SAP30, stronger effect = lower value 1.02 | S. cerevisiae deletion strains, locus YMR307W, strain GAS1, stronger effect = lower value 1.21 | S. cerevisiae deletion strains, locus YNL067W, strain RPL9B, stronger effect = lower value 1.02 | S. cerevisiae deletion strains, locus YNL071W, strain lat1, stronger effect = lower value 0.982 | S. cerevisiae deletion strains, locus YNL128W, strain TEP1, stronger effect = lower value 1.02 | S. cerevisiae deletion strains, locus YNL153C, strain GIM3, stronger effect = lower value 1.01 | S. cerevisiae deletion strains, locus YNL183C, strain NPR1, stronger effect = lower value 0.915 | S. cerevisiae deletion strains, locus YNL209W, strain ssb2, stronger effect = lower value 0.987 | S. cerevisiae deletion strains, locus YNL233W, strain BNI4, stronger effect = lower value 1.02 | S. cerevisiae deletion strains, locus YNL248C, strain rpa49, stronger effect = lower value 1.01 | S. cerevisiae deletion strains, locus YNL250W, strain rad50, stronger effect = lower value 1.02 | S. cerevisiae deletion strains, locus YNL271C, strain bni1, stronger effect = lower value 1.02 | S. cerevisiae deletion strains, locus YNL298W, strain CLA4, stronger effect = lower value 1.03 | S. cerevisiae deletion strains, locus YNL307C, strain MCK1, stronger effect = lower value 1.05 | S. cerevisiae deletion strains, locus YNL322C, strain KRE1 (second series), stronger effect = lower value 1.01 | S. cerevisiae deletion strains, locus YNL322C, strain KRE1, stronger effect = lower value 1.01 | S. cerevisiae deletion strains, locus YNR049C, strain mso1, stronger effect = lower value 0.997 | S. cerevisiae deletion strains, locus YNR052C, strain pop2, stronger effect = lower value 1.01 | S. cerevisiae deletion strains, locus YOL006C, strain TOP1, stronger effect = lower value 1.04 | S. cerevisiae deletion strains, locus YOL012C, strain htz1 0.976 | S. cerevisiae deletion strains, locus YOL147C, strain pex11, stronger effect = lower value 1 | S. cerevisiae deletion strains, locus YOR001W, strain rrp6, stronger effect = lower value 0.971 | S. cerevisiae deletion strains, locus YOR061W, strain CKA2, stronger effect = lower value 1.01 | S. cerevisiae deletion strains, locus YOR069W, strain VPS5, stronger effect = lower value 1 | S. cerevisiae deletion strains, locus YOR070C, strain gyp1, stronger effect = lower value 1.01 | S. cerevisiae deletion strains, locus YOR080W, strain dia2, stronger effect = lower value 1.01 | S. cerevisiae deletion strains, locus YOR083W, strain WHI5, stronger effect = lower value 1 | S. cerevisiae deletion strains, locus YOR106W, strain vam3, stronger effect = lower value 1.02 | S. cerevisiae deletion strains, locus YOR136W, strain idh2, stronger effect = lower value 1.02 | S. cerevisiae deletion strains, locus YOR144C, strain elg1, stronger effect = lower value 1.01 | S. cerevisiae deletion strains, locus YOR184W, strain ser1, stronger effect = lower value 1.07 | S. cerevisiae deletion strains, locus YOR231W, strain MKK1, stronger effect = lower value 0.962 | S. cerevisiae deletion strains, locus YOR265W, strain rbl2, stronger effect = lower value 0.994 | S. cerevisiae deletion strains, locus YOR270C, strain vph1, stronger effect = lower value 0.977 | S. cerevisiae deletion strains, locus YOR290C, strain snf2, stronger effect = lower value 1.02 | S. cerevisiae deletion strains, locus YOR316C, strain cot1, stronger effect = lower value 1.02 | S. cerevisiae deletion strains, locus YPL051W, strain arl3, stronger effect = lower value 1.03 | S. cerevisiae deletion strains, locus YPL055C, strain LGE1, stronger effect = lower value 1.06 | S. cerevisiae deletion strains, locus YPL078C, strain atp4, stronger effect = lower value 1.01 | S. cerevisiae deletion strains, locus YPL106C, strain sse1, stronger effect = lower value 0.994 | S. cerevisiae deletion strains, locus YPL240C, strain hsp82, stronger effect = lower value 0.991 | S. cerevisiae deletion strains, locus YPL241C, strain CIN2, stronger effect = lower value 1.01 | S. cerevisiae deletion strains, locus YPL256C, strain CLN2, stronger effect = lower value 0.973 | S. cerevisiae deletion strains, locus YPR119W, strain clb2, stronger effect = lower value 1 | S. cerevisiae deletion strains, locus YPR141C, strain kar3, stronger effect = lower value 1.02 | S. cerevisiae deletion strains, locus YPR163C, strain tif3, stronger effect = lower value 1.01 | S. cerevisiae deletion strains, locus YPR167C, strain met16, stronger effect = lower value 1.02 | S. cerevisiae deletion strains, strain wtn01, stronger effect = lower value 1 | S. cerevisiae strains, strain wild type, stronger effect = lower value 1.05
